Compound activity deposited in PubChem BioAssay by National Center for Advancing Translational Sciences (NCATS).
ELG1 DNA repair – inhibitors of ELG1-dependent DNA repair in HEK293T cells | HEK293T ELG1-luciferase reporter, luminescence, 16 h; DNA damage induced by 5-fluorouridine | Potency, µM (series often up to 46.1 µM), inactives show top-dose activity change, negative = inhibition, hits mostly inhibitors | 2.3% of 330,000 active | AID 504467; note: % is set by controls: 0 for no effect and ±100 for the full control effect; nearly all actives have a fitted effect of over 55% in size
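Reporter activity after DNA damage by 5-fluorouridine is monitored. Compound-treated cells incubate 16 hr at 37 °C, then ONE-Glo is added for 30 min before luminescence reading.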
SMN2 splice up – increases expression of the SMN2 splice variant; 2.8% of 210,000 active; Potency, µM (doses to about 46.1 µM), without a hit: at the highest dose activity change, positive = activation, hits mostly activators; HEK293 SMN2-luciferase splicing reporter, luminescence, 30-36 h; note: % of control where 0% means no effect; nearly all actives have a fitted effect of over 55% in size
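HEK293 cells carry an SMN2 minigene-luciferase reporter in which exon 7 inclusion puts luciferase in frame. Cells were seeded at 2000 cells/well, attached for 10-12 hours, then exposed to compounds for 30-36 hours at 37C before ONE-Glo luminescence.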
ELG1 genotoxic – inducers of genotoxicity in HEK293T ELG1-luciferase cells. HEK293T ELG1-luciferase reporter, luminescence, 16 h. Potency, µM (series often up to 46 µM), for the others: at the top dose activity change, positive = activation, hits mostly activators. 1.3% of 330,000 active. AID 504466; note: % of control where 0% means no effect; nearly all actives have a fitted effect of over 60% in size
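Genotoxic stress is detected as increased luminescence from luciferase-tagged ELG1 in HEK293T cells, measured with ONE-Glo after a 16 hr treatment at 37 °C.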
FLuc modulator – firefly luciferase modulation, counter-screen for miR-21 project; AID 588342; purified FLuc, Km substrates, luminescence inhibition; 6.9% of 360,000 active; P08659; Potency, µM (titrated, usually from 57.5 µM), without a hit: top-dose activity change, negative = inhibition, actives largely listed as inhibitors;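 note: plate controls were vehicle for no effect and reference inhibitor for full effect; nearly all actives have a fitted effect of over 55% in size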
Target sequence (P08659 whole entry, looked up): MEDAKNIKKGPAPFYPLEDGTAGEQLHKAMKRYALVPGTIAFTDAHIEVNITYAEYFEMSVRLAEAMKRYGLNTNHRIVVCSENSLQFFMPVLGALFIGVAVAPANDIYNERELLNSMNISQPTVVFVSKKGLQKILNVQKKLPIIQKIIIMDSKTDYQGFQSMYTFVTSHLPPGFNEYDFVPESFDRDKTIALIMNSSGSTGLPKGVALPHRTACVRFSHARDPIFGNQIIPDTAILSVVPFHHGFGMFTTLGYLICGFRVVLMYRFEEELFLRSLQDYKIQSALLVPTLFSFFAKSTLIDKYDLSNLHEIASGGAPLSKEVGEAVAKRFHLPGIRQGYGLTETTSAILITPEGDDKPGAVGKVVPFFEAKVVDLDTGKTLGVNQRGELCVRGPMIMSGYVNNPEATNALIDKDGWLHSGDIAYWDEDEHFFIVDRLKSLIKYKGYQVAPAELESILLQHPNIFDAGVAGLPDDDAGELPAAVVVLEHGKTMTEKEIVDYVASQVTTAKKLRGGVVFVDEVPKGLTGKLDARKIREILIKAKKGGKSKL
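Purified P. pyralis luciferase, 10 nM final, with Km-level 10 uM D-luciferin and 10 uM ATP in 50 mM Tris acetate pH 7.5, 10 mM Mg acetate, 0.01% Tween-20, 0.05% BSA; 6-point qHTS titration about 60 µM downward; luminescence read.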
Rab9 promoter act – activates the Rab9 promoter; Huh7 Rab9 promoter-luciferase reporter, luminescence, 24 h; Potency, µM (top dose mostly 9.22 µM), for inactives: at the highest dose activation, negative = inhibition, hits mostly activators; 2.8% of 320,000 active; AID 485297; note: % of control where 0% means no effect; nearly all actives have a fitted effect of over 60% in size
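Cell-based reporter: Huh7 stable for Rab9 promoter-driven luciferase, plated in reduced-serum medium with 10% FBS at 1500 cells/well, compound-treated 24 h at 37 °C, luminescence read after 10 min reagent.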
NPC1 promoter act – NPC1 promoter activation; AID 485313; Potency, µM (doses to about 9.22 µM), without a hit: at the highest dose activation, usual class: activators; 2.4% of 320,000 active; Huh7 NPC1 promoter luciferase reporter, 24 h; note: % of control where 0% means no effect; nearly all actives have a fitted effect of over 60% in size
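Huh7 cells stably carrying NPC1 promoter–luciferase, plated in Opti-MEM with 10% FBS for 2 h, were exposed to compound in DMSO for 24 h at 37 °C; luciferase reagent was added for 10 min and luminescence read.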
* marks the source's active call; other numbers are inactive results; ? = inconclusive; · = not tested or not shown; [ ] = remark or other dose. An excerpt weighted towards active compounds, which were near 9.3% of everything screened. Calls come from the whole dose curve; as a rule, active = well fitted curve in the direction sought with a large enough effect; inconclusive = small, poorly fitted or top-dose-only effect, or another doubt; inactive = no such curve, though single readings can be large; an effect the other way counts as inactive or inconclusive. Potency is the fitted concentration of half-maximal effect.

SMILES	ELG1 DNA repair	SMN2 splice up	ELG1 genotoxic	FLuc modulator	Rab9 promoter act	NPC1 promoter act
CC1Cc2ccccc2N1C(=O)CSc1nncn1C (stereo unspecified)	12%	16%	1%	-1%	6%	-2%
S=c1[nH]nc(-c2ccc3ccccc3n2)o1	?	-19%	11%	?	-2%	-1%
O=c1[nH]c(N/N=C/c2cc3c(cc2[N+](=O)[O-])OCO3)nc2ccccc12	10%	·	4%	-2%	-2%	4%
Cc1cnc(-c2nnc(N(C)C(=O)C3CCCO3)s2)cn1 (stereo unspecified)	?	-13%	13%	-13%	28%	20%
O=C(O)CCN1C(=O)/C(=C\c2cccc(Oc3ccccc3)c2)SC1=S	27%	·	1%	24µM*	-7%	-6%
O=C(Nc1ccc(CN2CCOCC2)cc1)c1ccc(Br)cc1	-6%	·	?	?	12%	?
Cc1ccc(CN/C=C/C(=O)c2ccc(Br)cc2)cc1	?	17%	5%	17µM*	20%	20%
Nc1nc(-c2ccc(F)cc2)cs1	?	-3%	?	?	?	13%
Cc1cccc(NC2=NCC(=O)N2CCc2ccccc2)c1	?	-5%	5%	3%	4%	-1%
O=C(NNC(=O)c1ccc2c(=O)n3c(nc2c1)CCC3)c1ccc(F)cc1	6%	·	-4%	0%	-2%	-3%
COc1ccc(C)cc1Nc1nc(N)c2ccccc2n1	10%	·	-3%	?	0%	4%
Cc1c(C(=O)O)cccc1-c1ccc(/C=N/Nc2ccc(Br)cc2)o1	?	·	?	12µM*	?	?
CC(C)Cn1c(N)c(C(=O)COC(=O)Cc2cccs2)c(=O)n(C)c1=O	-9%	·	-3%	5%	-5%	2%
O=S1(=O)CCOCCN1Cc1ccccc1	-5%	·	-2%	0%	0%	-2%
Cc1ccc(C(=O)c2cc3ccccc3o2)cc1	?	?	?	2.1µM*	2.2µM*	2µM*
CC1CCc2c(sc(/N=C/c3cccnc3)c2C(N)=O)C1 (stereo unspecified)	?	·	17%	24µM*	2%	8%
O=C(COC(=O)c1cc2ccccc2cc1O)c1ccccc1	?	·	?	27µM*	5%	0%
CCN(CC)C(=O)C1CC(c2ccc(OC)cc2)=NO1 (stereo unspecified)	0%	17%	16%	?	?	?
O=C(Nc1cccnc1)c1ccccc1-c1ccccc1	6%	-7%	0%	5%	-4%	0%
O=C(Oc1ccc2ccccc2c1Br)N1CCCCCC1	?	11µM*	?	1.3µM*	0.63µM*	0.5µM*
CC1CCN(C(=O)c2ccc3ccccc3c2)CC1	?	·	?	12µM*	2.5µM*	3.5µM*
CC(=O)NC12CC3CC(C1)CC(C(=O)Nc1nc4ccc(F)cc4s1)(C3)C2	-20%	·	-1%	13µM*	?	?
COc1cc(OC)c2c(-c3ccccc3)cc(=O)oc2c1C(CCN1CCCC1)c1ccc2c(c1)OCO2 (stereo unspecified)	24%	·	3%	1%	-6%	-6%
O=C(Nc1ccc2c(c1)OCO2)Nc1ccc(Cl)cc1Cl	?	?	?	4.8µM*	?	?
CCN(CC)CCNC(=O)C1CCN(c2nn3cc(-c4ccc(F)cc4)nc3s2)CC1	·	·	·	21µM*	·	·
SMILES	ELG1 DNA repair	SMN2 splice up	ELG1 genotoxic	FLuc modulator	Rab9 promoter act	NPC1 promoter act
O=C1c2ccccc2C(=O)N1CSc1nnc(Nc2ccccc2F)s1	?	6.3µM*	14%	2%	9%	4%
COc1ccc(-c2oc3ccccc3c2C#CC(C)(C)O)cc1	13µM*	·	-4%	-12%	-1%	-8%
COc1cccc2cc(-c3csc(CCn4nc(C)cc4C)n3)c(=O)oc12	-10%	-35%	-2%	-24%	4%	-3%
COc1cccc(C(=O)O/N=C(\N)c2ccncc2)c1OC	?	25%	?	?	2%	2%
Cc1ccc(NC(=O)Nc2ccc3snnc3c2)cc1C	·	1%	·	24µM*	·	·
COc1ccc(Nc2nc(NCc3ccco3)nc(N/N=C/c3ccc(O)cc3)n2)cc1	?	·	-7%	15µM*	1%	-1%
